Laboratory results reported in PubChem BioAssay (EPA / NIEHS).
Active and inactive are the calls of the source. Rule for the calls: active = hit-call score of the fitted dose curve at least 0.9, where 1 is the maximum; inactive = score below 0.9.

read-out: X-box binding protein 1 (XBP1), XBP1 (gene 7494); test: LTEA_HepaRG_XBP1: Life Technologies and Expression Analysis (LTEA) Assay for X-box binding protein 1 (XBP1) using HepaRG (AID 2283540); settings: mRNA level, 48 h; actives raise or lower the signal
Method: LTEA_HepaRG is a cell based, multiplexed-readout assay that uses HepaRG, a human liver cell line, with measurements taken at 48 hours after chemical dosing on a 96-well plate.LTEA_HepaRG_XBP1 is one of 102 assay component(s) measured in the LTEA HepaRG cell culture assay. It is a marker of Diseases associated with XBP1 including Major Affective Disorder 7 and Bipolar Disorder.Data from the assay component LTEA_HepaRG_XBP1 was analyzed into 1 endpoint. This assay endpoint, LTEA_HepaRG_XBP1, was analyzed with bidirectional fitting relative to DMSO as the negative control and baseline of activity. Using a type of inducible reporter, measures of mRNA induction for gain or loss-of-signal activity can be used to understand regulation of transcription factor activity. To generalize the intended target to other relatable targets, this assay endpoint is annotated to the dna binding intended target family, where the subfamily is basic leucine zipper.
A total of 1060 chemcials from the ToxCast library were tested in eight-point concentration-response experiments. Cell culture and cytotoxicity assays were conducted at Thermo Fisher Scientific's Custom Services facility (Madison, WI). A single lot of human HepaRG cells (Thermo Fisher Scientific, Frederick, MD) was used for the cell culture experiments. 96-well format collagen type I coated plates of human HepaRG cells were prepared using established methods. Briefly, cryopreserved HepaRG cells were thawed, plated at a density of approximately 100,000 cells/well in HepaRG Thaw, Plate, and General Purpose media (HPRG770, Thermo Fisher Scientific), and incubated for 48 hours. 0.5% DMSO was selected as vehicle control to balance the requisite need of DMSO in HepaRG cultures to maintain differentiation (for example, baseline metabolism, proportions of hepatocytes vs. cholangiocytes), while enabling further hepatic receptor pathway activation (for example, PXR and CAR) in response to chemical exposure. 48 hours after plating, the culture medium was replaced with HepaRG Serum-Free Incudtion Media. Cells were exposed to each test chemical in duplicate and maintained in CO2 incubators for another 48 hours. Chemical plates were thawed to room temperature and 200x concentrations of treatment groups were prepared. 8-point conentration-reponse curves were made with the highest exposure at 100 uM, followed by half-log dilutions, all in 0.5% DMSO. Each test plate contained variouse controls, induction positive controls (1mM phenobarbital), cytotoxicity positive controls ([…] aflatoxin B1), vehicle controls (0.5% DMSO), and total lysis controls (0.5% DMSO). Cell morphology images were taken using an Essen IncuCyte FLR automated microscope, with six 96-well plates imaged in about 24 minutes. Images were captured and exported and JPEG files. Spent culture media was transfered to black-well plates for the LDH assay, and remaining media was sorted at -80 C for later use. Cells were treated with RLT buffer and frozen until shipped for gene expression analysis. Total RNA was isolated from the cell suspension in 75 uL of Buffer RLT (Qiagen, Germantown, MD 20874) by Quintiles/Expression Analysis (Durham, NC) using a custom isolation procedure. Total RNA from each plate well was transferred to a preamplification plate. Fluidigm's 96.96 Dynamic ArrayTM (Fluidigm, Amsterdam, the Netherlands) technology was used for gene expression analyses by quantitative reverse transcription polymerase chain reaction (qRT-PCR, performed by Quintiles/Expression Analysis, Durham, NC)89. Standard TaqManTM Assays (Applied Biosystems/ThermoFisher Scientific, Foster City, CA) were used to assess the expression of 93 genes selected based on their selectivity and sensitivity to important hepatic receptors known to be modulated by environmental chemicals; importance in human hepatocyte functionality; and hepatotoxicity. […]

Row | Structure (SMILES) | outcome | AC50
1 | CCCCCCC(CCCCCCCCCCC(=O)OCC(COC(C)=O)OC(C)=O)OC(C)=O (stereo not given) | inactive | 
2 | CCCCCCCCCC[N+](C)(C)[O-] | inactive | 
3 | CCOCCOCCO | inactive | 
4 | COc1ccc(OC(F)(F)F)cc1CN[C@H]1CCCN[C@H]1c1ccccc1 | inactive | 
5 | CCc1nc(N)nc(N)c1-c1ccc(Cl)cc1 | inactive | 
6 | OCC(CO)n1cnc(-c2ccc(F)cc2)c1-c1ccnc(Oc2ccccc2)n1 | inactive | 
7 | NCCOCCOCCN | inactive | 
8 | O=C(O)c1[nH]n(-c2ccc(S(=O)(=O)O)cc2)c(=O)c1N=Nc1ccc(S(=O)(=O)O)cc1 | inactive | 
9 | C/C=C/C=C/C(=O)O | inactive | 
10 | CN(C)C(=O)NC1(c2ccccc2)CCN(CCC[C@]2(c3ccc(Cl)c(Cl)c3)CCCN(C(=O)c3ccccc3)C2)CC1 |  | 12.5 µM (active)
11 | O=C(O)CC(O)(CC(=O)O)C(=O)O | inactive | 
12 | CCCCCCCCCCCCCCCCO | inactive | 
13 | CC(C)COC(=O)CCCCC(=O)OCC(C)C | inactive | 
14 | O=C1CCCCC1 | inactive | 
15 | Cc1occc(=O)c1O | inactive | 
16 | Cc1cc(Cc2ccc(N)c(C)c2)ccc1N | inactive | 
17 | COC(=O)CCC(=O)OC | inactive | 
18 | O=C(NS(=O)(=O)/C=C/c1cccs1)c1ccc(F)cc1Br | inactive | 
19 | CCCCOC(=O)CCCCC(=O)OCCCC | inactive | 
20 | CC(COCC(C)OC(=O)c1ccccc1)OC(=O)c1ccccc1 (stereo not given) | inactive | 

Row | Structure (SMILES) | outcome | AC50
21 | CC(C)c1cccc(C(C)C)c1NC(=O)NS(=O)(=O)c1cc(C(C)(C)O)co1 | inactive | 
22 | OCC(O)CO | inactive | 
23 | O=C(O)CN(CC(=O)O)CC(=O)O | inactive | 
24 | Cc1ccc(-c2cc(C(F)(F)F)nn2-c2ccc(S(N)(=O)=O)cc2)cc1 |  | 50 µM (active)
25 | C=CCc1ccc(OC)c(OC)c1 | inactive | 
26 | CC(C)(C)c1ccccc1 | inactive | 
27 | CN(C)C(=O)NC1(c2ccccc2)CCN(CC[C@@]2(c3ccc(F)c(F)c3)CN(C(=O)c3ccccc3)CCO2)CC1 | inactive | 
28 | CC1(C)C(=O)NC(=O)N1CO | inactive | 
29 | CCN(CC)CCOc1ccc(C(=C(Cl)c2ccccc2)c2ccccc2)cc1 | inactive | 
30 | CCCC(=O)O | inactive | 
31 | NC1CCCCC1 | inactive | 
32 | O=C(Oc1ccccc1)c1cccc(C(=O)Oc2ccccc2)c1 | inactive | 
33 | Oc1ccc(O)cc1 | inactive | 
34 | C#CC(O)C(CC)CCCC (stereo not given) | inactive | 
35 | CC(=O)O[C@]1(C(C)=O)CC[C@H]2[C@@H]3C=C(Cl)C4=CC(=O)[C@@H]5C[C@@H]5[C@]4(C)[C@H]3CC[C@@]21C | inactive | 
36 | COC(=O)[C@H]1[C@H]2C[C@@H]3c4[nH]c5cc(OC)ccc5c4CCN3C[C@H]2C[C@@H](OC(=O)c2cc(OC)c(OC)c(OC)c2)[C@@H]1OC |  | 42.2 µM (active)
37 | CC(C)(O)c1ccc(CNC(=O)c2cccnc2Oc2ccc(F)cc2)cc1 | inactive | 
38 | CC(=O)CC(c1ccccc1)c1c(O)c2ccccc2oc1=O (stereo not given) | inactive | 
39 | c1ccc2occc2c1 | inactive | 
40 | CCCCCCCCCCCCCCOS(=O)(=O)O | inactive | 
